Experimental findings from PubChem BioAssay (NCI) are described below.

About 83,000 compounds went through this panel and 20% of them were active in at least one assay; those are over-represented in the sample as a whole.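 Percent growth is the endpoint: 0 to 100 indicates growth inhibition (40 means 60% inhibition), 0 means no net growth, and negative values indicate cell death.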 A number with no mark means an inactive call. The source made the active and inactive calls. The calls were made as follows: active = growth percent below 10; inactive = the rest.

The test system of the first experiment is SN12C renal. In words: NCI-60 one-dose screen, 48 h (100 = growth as untreated, 0 = no growth, -100 = all killed). The note with it: 10 µM unless noted.
Consider `c1ccc(Cn2cnc3ccc(-c4nc(-c5ccc6c(c5)ncn6C5CCCCC5)cn5ccnc45)cc32)cc1`, for which the growth is -35.4% (active).
Turning to `N/C(=N\C(N)=N\c1nc2ccccc2s1)c1cccc(Cl)c1`, the growth was 38.5%.
As for `O=C(Cc1ccccc1)NNc1nc(Cl)nc(N2CCN(C(c3ccccc3)c3ccccc3)CC2)n1`, the growth was 97.1%.
Regarding `CCN(CC)c1ccc(C(=O)c2ccccc2)cc1`, the growth is 98.8%.
Same read-out and setting: in the case of `O=C(Nc1ncc(Cc2cc(Cl)ccc2Cl)s1)c1cccs1` it was 65.4%.
With `COc1cc(C2C3CC4CCCC[C@H]4N3[C@@]3(C(=O)Nc4cc(Cl)ccc43)C2C(=O)c2nc3ccccc3[nH]2)cc(OC)c1OC` (some centres undefined), the growth was 63.2%.
With `CC(=O)[C@@H]1CC[C@]2(C(N)=O)CC[C@]3(C)[C@H](CC[C@@H]4[C@@]5(C)CCCNC(C)(C)[C@@H]5CC[C@]43C)[C@@H]12`, the growth was 86.5%.
On the same count and under the same terms, in the case of `Cc1cccc(C)c1N=c1oc2ccc(Cl)cc2nc1-c1ccccc1O` it was 86.9%.
Regarding `O=S(=O)(NCCCNc1nccc(-c2c(-c3cccc(O)c3)nc3occn23)n1)c1ccc(Cl)cc1`, the growth was 71.5%.
`N#C/C(=C\c1ccc([N+](=O)[O-])s1)c1nc2cc(Br)ccc2s1`: the growth was -30.1% (active).
Consider `Oc1ccc(C(c2ccc(O)cc2)c2ccc(Br)cn2)cc1`, for which the growth was 1.64% (active).
Turning to `Cc1nc2sccn2c1-c1cn2ccsc2n1`, the growth is 93.6%.
As for `CCOC(=O)/C(C#N)=C1/NNC(=Nc2cccnc2)S1`, the growth was 98.6%.
Regarding `O=S(=O)(NCCCNc1nccc(-c2c(-c3cccc(F)c3)nc3sccn23)n1)c1cccc2ccccc12`, the growth was 46.9%.
In the case of `CCCNC(=O)Oc1ccc(/C(=C(\C)c2ccccc2)c2ccc(OCCCN(C)C)cc2)cc1`, the growth is 77.4%.
With `O=C(CSc1nc2sc3c(c2c(=O)n1-c1ccc(Cl)cc1)CCCC3)Nc1nc(-c2cccc(Br)c2)cs1`, the growth is 79.5%.
For `O=C1c2ccc3c4c(ccc(c24)C(=O)N1CCCNCc1ccccc1F)C(=O)N(CCCNCc1ccccc1F)C3=O`, the growth was -75.7% (active).
In the case of `CCN(CC)c1ccc(/C=N/NC(=O)CSc2nc3ccccc3c(=O)n2CCc2ccc(S(N)(=O)=O)cc2)c(O)c1`, the growth is 28.2%.
On the same count and under the same terms, in the case of `CCCCCN1C=C/C(=C\C(=O)N(C)c2ccc(Oc3ccccc3)cc2)c2ccccc21` it was 87.5%; in that of `C/C=C(\C)C(=O)NC1=CC[C@@]2(C)C(=CCC3C2CC[C@@]2(C)C3CC[C@@H]2C(C)N(C)C)C1=O` (some centres undefined), 60.6%; in that of `C[C@H]1[C@H](C)CC[C@]2(C(=O)NCC#CCN3CCN(C)CC3)CC[C@]3(C)C(=CC[C@@H]4[C@@]5(C)Cc6c([nH]c7ccccc67)C(C)(C)[C@@H]5CC[C@]43C)[C@H]12`, 81.2%.
As for `CCOC(=O)c1cc(C(=O)c2ccc(Br)cc2)n2ccc(/C=C/c3cc[n+](CC(=O)c4ccc(OC)cc4)cc3)cc12`, the growth was 78%.
Consider `NC(=NCCCOc1ccc(F)cc1)Nc1ccc(I)cc1`, for which the growth was 81%.
With `O=C(/C=C(/C=C/c1coc2ccccc12)OB(F)F)/C=C/c1coc2ccccc12`, the growth is 97.4%.
For the compound `COc1cc(NC(=O)CSc2nc3ccc(C)cc3c(=O)n2Cc2ccccc2)cc(OC)c1OC`, the growth is 83.5%.
Take `Oc1ccc(C2c3ccccc3Oc3ccccc32)c2cccnc12`: the growth was 22.9%.
In the case of `Cc1ccc(C(=O)/C(=C\c2ccc([N+](=O)[O-])cc2)S(=O)Cc2ccc(F)cc2)cc1` (centres undefined), the growth was -52.1% (active).
For the compound `COc1cc2oc(-c3cccc(C(=O)Nc4ccccc4)c3)cc(=O)c2c(O)c1OC`, the growth is 74.8%.
As to `COc1ccc(C(=O)/C=C/c2cc3ccccc3n3nnnc23)cc1`, the growth is 102%.
Consider `Cc1nc2sccn2c1-c1nc2sccn2c1/C=C1/C(=O)Nc2ccccc21`, for which the growth is 65.6%.
On the same count and under the same terms, the value for `COc1cc2c(c(OC)c1OC)CCC(c1cccc(NC(=O)c3cccc(Br)c3)c1)O2` (centres undefined) was 87.6%.
The same measure, in the same setting: the value for `CCCCCN1C=C/C(=C\C(=O)N(C)c2ccccc2Br)c2ccccc21` was 89.2%; that for `COc1ccc(C(=O)c2cc(OC)c(OC)c(OC)c2)cc1O` was 15.2%; that for `CC(C)(C)c1cc(C=O)cc(C(C)(C)C)c1O` was 104%.
Take `CCOC(=O)c1nc2c3ccccc3ccn2c1C(=O)OCC`: the growth was 95.4%.
On the same count and under the same terms, the value for `CC(C)=CCC[C@](C)(O)[C@H]1CC[C@]2(C)[C@@H]1CC[C@@H]1[C@@]3(C)C/C(=C/c4ccccc4)C(=O)C(C)(C)[C@@H]3CC[C@]12C` was 91%.
Consider `C=C(C)[C@@H]1CC[C@]2(C(=O)N3CCN(C)CC3)CC[C@]3(C)[C@H](CC[C@@H]4[C@@]5(C)CC[C@H](O)C(C)(C)[C@@H]5CC[C@]43C)[C@@H]12`, for which the growth is -74.2% (active).

The next experiment deals with UO-31 renal. The experiment is described as above. The note with it: 10 µM unless noted.
As for `c1ccc(Cn2cnc3ccc(-c4nc(-c5ccc6c(c5)ncn6C5CCCCC5)cn5ccnc45)cc32)cc1`, the growth is -51.4% (active).
For the compound `N/C(=N\C(N)=N\c1nc2ccccc2s1)c1cccc(Cl)c1`, the growth was 33.2%.
As to `O=C(Cc1ccccc1)NNc1nc(Cl)nc(N2CCN(C(c3ccccc3)c3ccccc3)CC2)n1`, the growth was 96.7%.
Regarding `CCN(CC)c1ccc(C(=O)c2ccccc2)cc1`, the growth was 82%.
`O=C(Nc1ncc(Cc2cc(Cl)ccc2Cl)s1)c1cccs1`: the growth was 62.5%.
The same measure, in the same setting: in the case of `COc1cc(C2C3CC4CCCC[C@H]4N3[C@@]3(C(=O)Nc4cc(Cl)ccc43)C2C(=O)c2nc3ccccc3[nH]2)cc(OC)c1OC` (some centres undefined) it was 34.8%.
On to `CC(=O)[C@@H]1CC[C@]2(C(N)=O)CC[C@]3(C)[C@H](CC[C@@H]4[C@@]5(C)CCCNC(C)(C)[C@@H]5CC[C@]43C)[C@@H]12`, for which the growth was 76.5%.
As to `Cc1cccc(C)c1N=c1oc2ccc(Cl)cc2nc1-c1ccccc1O`, the growth is 76.8%.
Same read-out and setting: in the case of `O=S(=O)(NCCCNc1nccc(-c2c(-c3cccc(O)c3)nc3occn23)n1)c1ccc(Cl)cc1` it was 89.8%; in that of `N#C/C(=C\c1ccc([N+](=O)[O-])s1)c1nc2cc(Br)ccc2s1`, -52.1% (active); in that of `Oc1ccc(C(c2ccc(O)cc2)c2ccc(Br)cn2)cc1`, 53%.
Take `Cc1nc2sccn2c1-c1cn2ccsc2n1`: the growth is 89.7%.
As for `CCOC(=O)/C(C#N)=C1/NNC(=Nc2cccnc2)S1`, the growth is 92.1%.
For the compound `O=S(=O)(NCCCNc1nccc(-c2c(-c3cccc(F)c3)nc3sccn23)n1)c1cccc2ccccc12`, the growth is 20%.
On the same count and under the same terms, in the case of `CCCNC(=O)Oc1ccc(/C(=C(\C)c2ccccc2)c2ccc(OCCCN(C)C)cc2)cc1` it was 50%; in that of `O=C(CSc1nc2sc3c(c2c(=O)n1-c1ccc(Cl)cc1)CCCC3)Nc1nc(-c2cccc(Br)c2)cs1`, 74.6%; in that of `O=C1c2ccc3c4c(ccc(c24)C(=O)N1CCCNCc1ccccc1F)C(=O)N(CCCNCc1ccccc1F)C3=O`, -58% (active).
On to `CCN(CC)c1ccc(/C=N/NC(=O)CSc2nc3ccccc3c(=O)n2CCc2ccc(S(N)(=O)=O)cc2)c(O)c1`, for which the growth is 28.2%.
Still for that read-out and setting: in the case of `CCCCCN1C=C/C(=C\C(=O)N(C)c2ccc(Oc3ccccc3)cc2)c2ccccc21` it was 85.3%; in that of `C/C=C(\C)C(=O)NC1=CC[C@@]2(C)C(=CCC3C2CC[C@@]2(C)C3CC[C@@H]2C(C)N(C)C)C1=O` (some centres undefined), 1.15% (active).
Turning to `C[C@H]1[C@H](C)CC[C@]2(C(=O)NCC#CCN3CCN(C)CC3)CC[C@]3(C)C(=CC[C@@H]4[C@@]5(C)Cc6c([nH]c7ccccc67)C(C)(C)[C@@H]5CC[C@]43C)[C@H]12`, the growth is 67.6%.
Consider `CCOC(=O)c1cc(C(=O)c2ccc(Br)cc2)n2ccc(/C=C/c3cc[n+](CC(=O)c4ccc(OC)cc4)cc3)cc12`, for which the growth was 77.6%.
Take `NC(=NCCCOc1ccc(F)cc1)Nc1ccc(I)cc1`: the growth was 59.2%.
Still for that read-out and setting: in the case of `O=C(/C=C(/C=C/c1coc2ccccc12)OB(F)F)/C=C/c1coc2ccccc12` it was 87.7%; in that of `COc1cc(NC(=O)CSc2nc3ccc(C)cc3c(=O)n2Cc2ccccc2)cc(OC)c1OC`, 71.4%.
On to `Oc1ccc(C2c3ccccc3Oc3ccccc32)c2cccnc12`, for which the growth is 4.44% (active).
The same measure, in the same setting: in the case of `Cc1ccc(C(=O)/C(=C\c2ccc([N+](=O)[O-])cc2)S(=O)Cc2ccc(F)cc2)cc1` (centres undefined) it was -46.1% (active); in that of `COc1cc2oc(-c3cccc(C(=O)Nc4ccccc4)c3)cc(=O)c2c(O)c1OC`, 59.7%; in that of `COc1ccc(C(=O)/C=C/c2cc3ccccc3n3nnnc23)cc1`, 90.8%.
As for `Cc1nc2sccn2c1-c1nc2sccn2c1/C=C1/C(=O)Nc2ccccc21`, the growth was 39.6%.
The same measure, in the same setting: the value for `COc1cc2c(c(OC)c1OC)CCC(c1cccc(NC(=O)c3cccc(Br)c3)c1)O2` (centres undefined) was 79%; that for `CCCCCN1C=C/C(=C\C(=O)N(C)c2ccccc2Br)c2ccccc21` was 87.8%.
With `COc1ccc(C(=O)c2cc(OC)c(OC)c(OC)c2)cc1O`, the growth was 32.7%.
Still for that read-out and setting: the value for `CC(C)(C)c1cc(C=O)cc(C(C)(C)C)c1O` was 103%; that for `CCOC(=O)c1nc2c3ccccc3ccn2c1C(=O)OCC` was 96.4%; that for `CC(C)=CCC[C@](C)(O)[C@H]1CC[C@]2(C)[C@@H]1CC[C@@H]1[C@@]3(C)C/C(=C/c4ccccc4)C(=O)C(C)(C)[C@@H]3CC[C@]12C` was 66.7%.
In the case of `C=C(C)[C@@H]1CC[C@]2(C(=O)N3CCN(C)CC3)CC[C@]3(C)[C@H](CC[C@@H]4[C@@]5(C)CC[C@H](O)C(C)(C)[C@@H]5CC[C@]43C)[C@@H]12`, the growth is -86.1% (active).
